PubChem BioAssay (NCATS)
Results filed as inconclusive are left out. Calls of active or inactive are those of the source. Unless noted, calls follow the shape of the dose curve; as a rule, active = well fitted curve in the direction sought with a large enough effect; inconclusive = small, poorly fitted or top-dose-only effect, or another doubt; inactive = no such curve, though single readings can be large; an effect the other way counts as inactive or inconclusive.

Key:
[1] = biological target: T1, Hexokinase-4 (Homo sapiens) + Glucokinase regulatory protein (Homo sapiens) (UniProt P35557+Q14397); experiment: qHTS assay for inhibitors of recombinant human GCK-GKRP interaction: Diaphorase-coupled assay (AID 743205)
Summary of the method: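 GST-GCK (10 nM) with FLAG-GKRP (10 nM), 5 mM glucose and 0.4 mM ATP in pH 7.6 Hepes; compounds preincubated 20 min with substrate. G6PDH/diaphorase coupling converts resazurin to resorufin, read kinetically (ex 525/em 590 nm) for 30 min.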

[2] = biological target: T1, Hexokinase-4 (Homo sapiens) + Glucokinase regulatory protein (Homo sapiens); experiment: qHTS assay for inhibitors of recombinant human GCK-GKRP interaction: ADP-Glo assay (AID 743206);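 also: plate controls were DMSO plus enzyme for no effect and no enzyme for full effect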
Summary of the method: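 Pin-transferred compounds meet a 15 nM GST-GCK/15 nM FLAG-GKRP/2 uM S6P mix (dispense concentrations). ATP is then added to 0.4 mM final with 5 mM glucose, and the reaction runs 60 min at room temperature. ADP is quantified luminescently.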

[3] = biological target: T1, Hexokinase-4 (Homo sapiens) + Glucokinase regulatory protein (Homo sapiens); experiment: qHTS assay for inhibitors of recombinant human GCK-GKRP interaction: HTRF assay (AID 743207);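 also: 0% = DMSO with GCK present and -100% = DMSO wells lacking GCK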
Summary of the method: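 GST-GCK and FLAG-GKRP (5 nM each) were combined with 2 uM S6P in pH 7.1 Hepes/MgCl2/KCl/DTT buffer, then compound and anti-FLAG XL665/anti-GST K antibodies were added. After 60 min at room temperature, HTRF 665/615 nm emission was read.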

[4] = qHTS assay for measurement of the activity of small molecule inhibitors on Zika virus induced Caspase-3 activity in human iPSC derived neural progenitor cells (hNPCs) (AID 1224857); also: % of control where 0% means no effect; nearly all actives have a fitted effect of over 65% in size
Summary of the method: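 Caspase-3/7 induction by a 6-hour ZIKV infection was quantified with a luminescent Caspase-Glo 3/7 reagent incubated 30 minutes at room temperature. Compounds were preincubated with hNPCs for 1 hour; inhibition was calculated against uninfected and infected control wells.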

[5] = qHTS assay for measurement of the activity of small molecule inhibitors on Zika virus induced Caspase-3 activity in human astrocytoma cells (AID 1224859);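 also: plate controls were ZIKV-infected untreated cells for no effect and uninfected cells for full effect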
Summary of the method: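 In SNB-19 cells plated at 250 cells/well and grown 16-20 h, compounds were applied 1 h before ZIKV (2 FFU/cell). Six hours later caspase-3/7 luminescence was recorded.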

[6] = Natriuretic polypeptide receptor (hNpr1) antagonism - Pilot counterscreen GloSensor control cell line (AID 1347045; calls by dose curve; also: potency is read from the fitted curve at half-maximal effect)
Summary of the method: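 Control counterscreen: luciferase cGMP-biosensor HEK293 cells (no Npr1) received compound for 30 min at room temperature after GloSensor substrate loading. Luminescence was measured before and 20 min after soluble guanylyl cyclase activation by 50 uM nitroprusside.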

[7] = biological target: Atrial natriuretic peptide receptor 1 (Homo sapiens) (UniProt P16066); experiment: Natriuretic polypeptide receptor (hNpr1) antagonism - Pilot screen (AID 1347049; calls by dose curve;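 also: HEK293 cells with hNpr1 and GloSensor cGMP luciferase stimulated by 0.1 nM hNppA; agonist-evoked cGMP luminescence read 20 min after hNppA addition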; also: potency is read from the fitted curve at half-maximal effect)
Summary of the method: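 Receptor antagonism read as cGMP-dependent luminescence in hNpr1/pGS-40F HEK293 cells: pre-read after 30 min compound exposure, post-read 20 min after hNppA agonist at 0.1 nM final, all at room temperature, protected from light; A-71915 titration as control.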

[8] = biological target: Atrial natriuretic peptide receptor 2 (Homo sapiens) (UniProt P20594); experiment: Natriuretic polypeptide receptor (hNpr2) antagonism - Pilot subtype selectivity assay (AID 1347050; calls by dose curve; also: potency is read from the fitted curve at half-maximal effect)
Summary of the method: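 Antagonist mode: compounds (LOPAC1280, seven 1:5 dilutions) added 30 min before 1 nM hNppC stimulation of hNpr2-HEK293 cGMP-sensor cells; luminescence read before and 20 min after agonist at ambient temperature.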

[9] = qHTS Assay for Identifying Gametocytocidal Compounds (AID 743244);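 also: % is scaled to controls: 0 for no effect and ±100 for the full control effect; actives lower the fluorescent signal which means gametocytes are killed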; details: P. falciparum 3D7 stage III-V gametocytes, alamarBlue, 72 h; max response: active compounds read low
Summary of the method: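 Late gametocytes (III–V), P. falciparum 3D7; 72 h drug, then 24 h alamarBlue; resazurin reduction read by fluorescence.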

[10] = P-glycoprotein substrates identified in KB-3-1 adenocarcinoma cell line, qHTS therapeutic library screen (AID 1346986); also: % is scaled to controls: 0 for no effect and ±100 for the full control effect; nearly all actives have a fitted effect of over 60% in size
Summary of the method: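 Viability read by CellTiter-Glo after 72 h compound exposure in dose-response of KB-3-1 and KB-8-5-11 (P-gp-high) cells. Hits needed AC50 < 10 uM, >50% maximum response and curve class -1.1 to -2.4. Cherry-picks retested ± tariquidar, including pcDNA/MDR-19 HEK-293 pair.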

[11] = P-glycoprotein substrates identified in KB-8-5-11 adenocarcinoma cell line, qHTS therapeutic library screen (AID 1346987); also: nearly all actives have a fitted effect of over 65% in size
Summary of the method: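 Compounds are pinned in dose-response onto KB-8-5-11 cells (500 cells/well, colchicine-free medium) and left 72 h at 37 degree C. CellTiter-Glo luminescence then yields AC50 values.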

T1 sequence (P35557 whole entry, looked up): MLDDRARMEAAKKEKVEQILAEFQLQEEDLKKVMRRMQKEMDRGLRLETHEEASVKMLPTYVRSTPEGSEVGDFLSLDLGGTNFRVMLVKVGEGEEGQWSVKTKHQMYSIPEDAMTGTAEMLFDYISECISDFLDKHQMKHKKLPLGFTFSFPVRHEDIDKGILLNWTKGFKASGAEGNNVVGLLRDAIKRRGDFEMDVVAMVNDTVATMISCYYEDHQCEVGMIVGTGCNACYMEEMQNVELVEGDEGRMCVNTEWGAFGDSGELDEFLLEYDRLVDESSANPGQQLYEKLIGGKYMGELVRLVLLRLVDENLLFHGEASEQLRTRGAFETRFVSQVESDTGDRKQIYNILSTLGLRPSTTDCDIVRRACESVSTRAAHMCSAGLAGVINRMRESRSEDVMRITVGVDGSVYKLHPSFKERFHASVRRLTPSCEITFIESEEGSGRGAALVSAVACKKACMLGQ
T1 sequence (Q14397 whole entry, looked up): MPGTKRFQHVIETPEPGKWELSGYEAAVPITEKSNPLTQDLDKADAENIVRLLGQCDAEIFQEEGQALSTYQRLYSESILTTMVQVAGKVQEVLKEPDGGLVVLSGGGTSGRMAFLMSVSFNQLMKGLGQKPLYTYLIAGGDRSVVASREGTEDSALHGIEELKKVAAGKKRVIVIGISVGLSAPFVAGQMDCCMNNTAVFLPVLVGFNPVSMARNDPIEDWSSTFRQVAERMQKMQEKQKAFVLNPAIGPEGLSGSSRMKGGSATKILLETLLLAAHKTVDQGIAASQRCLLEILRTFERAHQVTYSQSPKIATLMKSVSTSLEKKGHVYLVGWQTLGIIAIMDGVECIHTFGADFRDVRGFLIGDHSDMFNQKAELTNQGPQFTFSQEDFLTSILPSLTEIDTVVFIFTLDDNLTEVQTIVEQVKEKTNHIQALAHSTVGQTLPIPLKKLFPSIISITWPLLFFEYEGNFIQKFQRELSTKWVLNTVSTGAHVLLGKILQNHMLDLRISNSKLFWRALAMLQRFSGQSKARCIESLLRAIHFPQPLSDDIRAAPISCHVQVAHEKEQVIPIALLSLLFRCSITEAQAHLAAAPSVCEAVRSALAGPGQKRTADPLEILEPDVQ
Chain of Atrial natriuretic peptide receptor 2 (Homo sapiens) (P20594 whole entry, looked up): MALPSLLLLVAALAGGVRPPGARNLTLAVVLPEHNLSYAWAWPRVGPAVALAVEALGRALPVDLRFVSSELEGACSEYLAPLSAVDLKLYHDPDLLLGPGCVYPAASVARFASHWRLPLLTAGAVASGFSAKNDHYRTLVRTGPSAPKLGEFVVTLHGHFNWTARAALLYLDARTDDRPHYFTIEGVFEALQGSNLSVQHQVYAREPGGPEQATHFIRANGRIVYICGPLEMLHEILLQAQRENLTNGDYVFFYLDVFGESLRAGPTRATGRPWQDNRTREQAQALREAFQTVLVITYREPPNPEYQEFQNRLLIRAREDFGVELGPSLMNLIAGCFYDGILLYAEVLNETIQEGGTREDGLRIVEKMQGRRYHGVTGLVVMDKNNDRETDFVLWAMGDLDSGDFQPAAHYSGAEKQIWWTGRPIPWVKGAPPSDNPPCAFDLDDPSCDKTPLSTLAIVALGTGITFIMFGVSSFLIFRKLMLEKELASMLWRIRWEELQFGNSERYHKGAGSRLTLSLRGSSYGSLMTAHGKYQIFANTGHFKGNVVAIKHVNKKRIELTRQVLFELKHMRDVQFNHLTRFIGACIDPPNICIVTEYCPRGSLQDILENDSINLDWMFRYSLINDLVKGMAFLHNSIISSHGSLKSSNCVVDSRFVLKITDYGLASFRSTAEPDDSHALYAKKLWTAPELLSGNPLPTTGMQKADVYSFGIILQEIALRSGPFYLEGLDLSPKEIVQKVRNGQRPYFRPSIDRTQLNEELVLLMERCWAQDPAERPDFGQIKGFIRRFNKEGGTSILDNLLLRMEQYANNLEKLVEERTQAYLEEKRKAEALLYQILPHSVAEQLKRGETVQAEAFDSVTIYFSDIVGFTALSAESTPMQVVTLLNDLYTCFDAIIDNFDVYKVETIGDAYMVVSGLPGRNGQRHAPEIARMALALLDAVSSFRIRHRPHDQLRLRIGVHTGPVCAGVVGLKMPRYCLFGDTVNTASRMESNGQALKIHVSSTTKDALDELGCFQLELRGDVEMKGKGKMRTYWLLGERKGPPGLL
Chain of Atrial natriuretic peptide receptor 1 (Homo sapiens) (P16066 whole entry, looked up): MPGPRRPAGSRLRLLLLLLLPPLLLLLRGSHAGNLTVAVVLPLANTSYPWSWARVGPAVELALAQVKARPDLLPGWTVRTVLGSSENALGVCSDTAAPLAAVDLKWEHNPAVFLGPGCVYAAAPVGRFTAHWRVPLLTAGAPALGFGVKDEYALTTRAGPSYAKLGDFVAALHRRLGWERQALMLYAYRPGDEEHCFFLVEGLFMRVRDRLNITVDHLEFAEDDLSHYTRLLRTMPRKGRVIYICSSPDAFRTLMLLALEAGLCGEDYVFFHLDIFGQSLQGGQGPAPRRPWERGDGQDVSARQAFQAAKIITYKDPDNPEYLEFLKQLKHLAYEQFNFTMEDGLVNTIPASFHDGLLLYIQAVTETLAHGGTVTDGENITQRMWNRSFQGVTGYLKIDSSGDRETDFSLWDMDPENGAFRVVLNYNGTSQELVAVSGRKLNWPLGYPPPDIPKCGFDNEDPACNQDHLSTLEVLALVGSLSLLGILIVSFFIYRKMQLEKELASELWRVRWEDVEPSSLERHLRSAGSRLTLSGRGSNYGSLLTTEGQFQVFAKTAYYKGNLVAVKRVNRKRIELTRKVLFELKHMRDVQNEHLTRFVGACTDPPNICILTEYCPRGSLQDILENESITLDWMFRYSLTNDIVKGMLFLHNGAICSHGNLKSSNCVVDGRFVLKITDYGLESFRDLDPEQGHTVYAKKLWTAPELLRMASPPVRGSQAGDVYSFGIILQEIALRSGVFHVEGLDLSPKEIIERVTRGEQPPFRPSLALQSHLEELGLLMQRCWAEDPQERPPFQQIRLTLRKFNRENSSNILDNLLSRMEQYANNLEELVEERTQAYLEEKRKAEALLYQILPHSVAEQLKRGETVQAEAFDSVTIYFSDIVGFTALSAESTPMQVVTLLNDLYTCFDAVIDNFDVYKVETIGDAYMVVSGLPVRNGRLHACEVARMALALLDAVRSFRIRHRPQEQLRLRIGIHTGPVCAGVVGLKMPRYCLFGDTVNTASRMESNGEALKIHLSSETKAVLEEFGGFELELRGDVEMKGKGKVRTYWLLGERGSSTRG

COc1cc(C(O)CO)ccc1O (stereo not drawn)
inactive: Potency [1] | Potency [2] | Potency [3] | Potency [4] | Potency [5] | Potency [6] | Potency [7] | Potency [8]

CC(C)NC[C@H](O)COc1ccc(CC(N)=O)cc1
inactive: Potency [1] | Potency [2] | Potency [3] | Potency [4] | Potency [5] | Potency [6] | Potency [7] | Potency [8]

CC[N+](CC)(CC)CC(=O)Nc1c(C)cccc1C
inactive: Potency [1] | Potency [2] | Potency [3] | Potency [4] | Potency [5] | Potency [6] | Potency [7] | Potency [8]

O=c1onc2cnc3ccccc3n12
active: Potency [6] 0.261 µM
inactive: Potency [1] | Potency [2] | Potency [4] | Potency [5] | Potency [7] | Potency [8]

Nc1ccc(-c2nc3ccc(-c4nc5ccc(N)cc5[nH]4)cc3[nH]2)cc1
inactive: Potency [1] | Potency [2] | Potency [4] | Potency [5] | Potency [6] | Potency [7] | Potency [8]

NCC(O)c1ccc(O)c(O)c1 (stereo not drawn)
inactive: Potency [1] | Potency [2] | Potency [4] | Potency [5] | Potency [6] | Potency [7] | Potency [8]

CO/N=C(\C(=O)N[C@@H]1C(=O)N2C(C(=O)O)=C(CSc3nc(=O)c(O)nn3C)CSC12)c1csc(N)n1 (stereo partly drawn)
inactive: Potency [1] | Potency [2] | Potency [3] | Potency [4] | Potency [5] | Potency [6] | Potency [7] | Potency [8]

C=CCN1CCc2c(cc(O)c(O)c2Cl)C(c2ccccc2)C1 (stereo not drawn)
inactive: Potency [1] | Potency [2] | Potency [3] | Potency [4] | Potency [5] | Potency [6] | Potency [7] | Potency [8]

COc1cc(CNC(=O)CCCCCCC(C)C)ccc1O
inactive: Potency [1] | Potency [2] | Potency [3] | Potency [4] | Potency [5] | Potency [6] | Potency [7] | Potency [8]

COc1cc(CC(=O)O)ccc1O
inactive: Potency [1] | Potency [2] | Potency [3] | Potency [4] | Potency [5] | Potency [6] | Potency [7] | Potency [8]

O=c1[nH]ccc2c(O)cccc12
inactive: Potency [1] | Potency [2] | Potency [3] | Potency [4] | Potency [5] | Potency [6] | Potency [7] | Potency [8]

COc1cc(C(O)C(=O)O)ccc1O (stereo not drawn)
inactive: Potency [1] | Potency [2] | Potency [3] | Potency [4] | Potency [5] | Potency [6] | Potency [7] | Potency [8]

CCC1(O)CC2CN(CCc3c([nH]c4ccccc34)[C@@](C(=O)OC)(c3cc4c(cc3OC)N(C)C3[C@]45CCN4CC=C[C@@](CC)([C@@H](OC(C)=O)[C@]3(O)C(=O)OC)[C@H]45)C2)C1 (stereo partly drawn)
inactive: Potency [1] | Potency [2] | Potency [3] | Potency [4] | Potency [5] | Potency [6] | Potency [7] | Potency [8]

COc1cc(/C=C(\C#N)C(=O)Nc2nnc(C(F)(F)F)s2)ccc1OCc1ccc(C(F)(F)F)cc1C(F)(F)F
inactive: Potency [1] | Potency [2] | Potency [3] | Potency [4] | Potency [5]
active: Potency [6] 14.7 µM | Potency [7] 23.9 µM | Potency [8] 16.5 µM

O=S(=O)(c1cccc2c(Cl)cccc12)N1CCCNCC1
inactive: Potency [1] | Potency [2] | Potency [3] | Potency [4] | Potency [5] | Potency [6] | Potency [7] | Potency [8]

c1ccc(CN2CCC3(CCCc4ccccc43)CC2)cc1
inactive: Potency [1] | Potency [2] | Potency [3] | Potency [4] | Potency [5] | Potency [6] | Potency [7] | Potency [8]

CN(C)CCCc1cc(C(=O)Nc2ccc(-c3ccncc3)cc2)ccc1O
inactive: Potency [1] | Potency [2] | Potency [3] | Potency [4] | Potency [5] | Potency [6] | Potency [7] | Potency [8]

O=C1NC(=O)c2cc(Nc3ccccc3)c(Nc3ccccc3)cc21
inactive: Potency [1] | Potency [2] | Potency [3] | Potency [4] | Potency [5] | Potency [6] | Potency [7] | Potency [8]

CC(=O)NCCc1c[nH]c2ccc(O)cc12
inactive: Potency [2] | Potency [3] | max response [9] 28.4% | Potency [4] | Potency [5] | Potency [10] | Potency [11] | Potency [6] | Potency [8]

Nc1ncnc2c1ncn2C1CCCC1
inactive: Potency [1] | Potency [2] | Potency [3] | Potency [4] | Potency [5] | Potency [6] | Potency [7] | Potency [8]

CCOC(=O)C12CC1/C(=N/O)c1ccccc1O2 (stereo not drawn)
inactive: Potency [1] | Potency [2] | Potency [3] | Potency [4] | Potency [5] | Potency [6] | Potency [7] | Potency [8]

N#C/C(=C\c1ccc(O)c(O)c1)C(=O)NCCCNC(=O)/C(C#N)=C/c1ccc(O)c(O)c1
inactive: Potency [2] | Potency [3] | max response [9] 5.33% | Potency [4] | Potency [5] | Potency [10] | Potency [11] | Potency [6] | Potency [8]

NC(=O)CNCCC(c1ccccc1)c1ccccc1
inactive: Potency [1] | Potency [2] | Potency [3] | Potency [4] | Potency [5] | Potency [6] | Potency [7] | Potency [8]
